# Source: the supplement of paper PMC10849652
# About 8,800 targets were measured; listed, in parts, are those with a hit and a random draw of the rest. About 0.5% of all pairs of compound and target were hits. A number with no mark means an inactive call.
# Tests used:
# Assay in all cases: log2 fold change, soluble protein after heating vs DMSO (PISA); higher = thermal stabilisation; K562 lysate, 10 uM; active = over 0.2 and 3.5 SD of the protein, either way, in both replicates (recomputed)
# [1] = compound: CCCS(=O)(=O)Nc1ccc(F)c(C(=O)c2c[nH]c3ncc(-c4ccc(Cl)cc4)cc23)c1F [vemurafenib]
# Outline: (§1)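 Log-two fold change in thermal stability relative to solvent controls is reported from duplicates. For each sample, crude K562 extract from dounce-homogenised pellets in PBS pH 7.4 with 1 mM MgCl2, at 1 mg/mL protein, was treated with 10 μM compound for 30 min. Aliquots heated for 3 min across 48°C-58°C were pooled, brought to 0.5% NP-40 at 4°C and cleared at 21,000xg for 90 min. The supernatant was quantified by TMTpro 16plex LC-MS/MS with channel sums equalised.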
# [2] = compound: CCCS(=O)(=O)Nc1ccc(F)c(C(=O)c2c[nH]c3ncc(Cl)cc23)c1F
# Outline: as §1
# [3] = compound: CCN(CCCOc1ccc2c(Nc3cc(CC(=O)Nc4cccc(F)c4)[nH]n3)ncnc2c1)CCOP(=O)(O)O [barasertib]
# Outline: as §1
# [4] = compound: CC[C@@H]1C(=O)N(C)c2cnc(Nc3ccc(C(=O)NC4CCN(C)CC4)cc3OC)nc2N1C1CCCC1
# Outline: as §1
# [5] = compound: CC[C@@H]1C(=O)N(C)c2cnc(Nc3ccc(C(=O)N[C@H]4CC[C@H](N5CCN(CC6CC6)CC5)CC4)cc3OC)nc2N1C(C)C [volasertib]
# Outline: as §1
# [6] = compound: CCn1c(C(=O)N(C2CC2)C2CC2)cc2c3c(ncn3C)c(Nc3cc(C)n(C)n3)nc21
# Outline: as §1
# [7] = compound: CCn1cc(-c2ccnc3[nH]c(-c4cccc(CN(C)C)c4)cc23)c(-c2ccc(NC(=O)N(C)C)cc2)n1
# Outline: as §1
# [8] = compound: CN1CCC(CNc2ccc3ncc(-c4cccc(OC(F)(F)F)c4)n3n2)CC1
# Outline: as §1
# [9] = compound: CN1CCN(CCOc2cc(OC3CCOCC3)c3c(Nc4c(Cl)ccc5c4OCO5)ncnc3c2)CC1 [saracatinib]
# Outline: as §1
# [10] = compound: CN1CCN(c2nc(C3=C(c4c[nH]c5ccccc45)C(=O)NC3=O)c3ccccc3n2)CC1 [sotrastaurin]
# Outline: as §1
# Chain of UniProt O43175 (O43175 whole entry, looked up): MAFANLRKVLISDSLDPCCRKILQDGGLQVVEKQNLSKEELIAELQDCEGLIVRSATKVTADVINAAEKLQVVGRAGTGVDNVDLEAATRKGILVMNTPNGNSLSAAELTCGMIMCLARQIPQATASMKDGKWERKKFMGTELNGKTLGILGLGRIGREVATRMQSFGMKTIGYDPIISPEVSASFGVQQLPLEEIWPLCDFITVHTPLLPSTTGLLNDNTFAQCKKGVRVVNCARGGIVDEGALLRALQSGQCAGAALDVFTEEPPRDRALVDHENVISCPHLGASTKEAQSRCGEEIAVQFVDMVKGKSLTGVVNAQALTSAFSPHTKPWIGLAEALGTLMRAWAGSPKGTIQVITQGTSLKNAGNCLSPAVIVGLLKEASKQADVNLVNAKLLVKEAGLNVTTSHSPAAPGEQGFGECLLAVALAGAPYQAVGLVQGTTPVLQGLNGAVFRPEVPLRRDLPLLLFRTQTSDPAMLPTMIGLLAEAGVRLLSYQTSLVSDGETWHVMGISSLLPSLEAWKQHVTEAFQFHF
# Chain of UniProt Q9H3S7 (Q9H3S7 whole entry, looked up): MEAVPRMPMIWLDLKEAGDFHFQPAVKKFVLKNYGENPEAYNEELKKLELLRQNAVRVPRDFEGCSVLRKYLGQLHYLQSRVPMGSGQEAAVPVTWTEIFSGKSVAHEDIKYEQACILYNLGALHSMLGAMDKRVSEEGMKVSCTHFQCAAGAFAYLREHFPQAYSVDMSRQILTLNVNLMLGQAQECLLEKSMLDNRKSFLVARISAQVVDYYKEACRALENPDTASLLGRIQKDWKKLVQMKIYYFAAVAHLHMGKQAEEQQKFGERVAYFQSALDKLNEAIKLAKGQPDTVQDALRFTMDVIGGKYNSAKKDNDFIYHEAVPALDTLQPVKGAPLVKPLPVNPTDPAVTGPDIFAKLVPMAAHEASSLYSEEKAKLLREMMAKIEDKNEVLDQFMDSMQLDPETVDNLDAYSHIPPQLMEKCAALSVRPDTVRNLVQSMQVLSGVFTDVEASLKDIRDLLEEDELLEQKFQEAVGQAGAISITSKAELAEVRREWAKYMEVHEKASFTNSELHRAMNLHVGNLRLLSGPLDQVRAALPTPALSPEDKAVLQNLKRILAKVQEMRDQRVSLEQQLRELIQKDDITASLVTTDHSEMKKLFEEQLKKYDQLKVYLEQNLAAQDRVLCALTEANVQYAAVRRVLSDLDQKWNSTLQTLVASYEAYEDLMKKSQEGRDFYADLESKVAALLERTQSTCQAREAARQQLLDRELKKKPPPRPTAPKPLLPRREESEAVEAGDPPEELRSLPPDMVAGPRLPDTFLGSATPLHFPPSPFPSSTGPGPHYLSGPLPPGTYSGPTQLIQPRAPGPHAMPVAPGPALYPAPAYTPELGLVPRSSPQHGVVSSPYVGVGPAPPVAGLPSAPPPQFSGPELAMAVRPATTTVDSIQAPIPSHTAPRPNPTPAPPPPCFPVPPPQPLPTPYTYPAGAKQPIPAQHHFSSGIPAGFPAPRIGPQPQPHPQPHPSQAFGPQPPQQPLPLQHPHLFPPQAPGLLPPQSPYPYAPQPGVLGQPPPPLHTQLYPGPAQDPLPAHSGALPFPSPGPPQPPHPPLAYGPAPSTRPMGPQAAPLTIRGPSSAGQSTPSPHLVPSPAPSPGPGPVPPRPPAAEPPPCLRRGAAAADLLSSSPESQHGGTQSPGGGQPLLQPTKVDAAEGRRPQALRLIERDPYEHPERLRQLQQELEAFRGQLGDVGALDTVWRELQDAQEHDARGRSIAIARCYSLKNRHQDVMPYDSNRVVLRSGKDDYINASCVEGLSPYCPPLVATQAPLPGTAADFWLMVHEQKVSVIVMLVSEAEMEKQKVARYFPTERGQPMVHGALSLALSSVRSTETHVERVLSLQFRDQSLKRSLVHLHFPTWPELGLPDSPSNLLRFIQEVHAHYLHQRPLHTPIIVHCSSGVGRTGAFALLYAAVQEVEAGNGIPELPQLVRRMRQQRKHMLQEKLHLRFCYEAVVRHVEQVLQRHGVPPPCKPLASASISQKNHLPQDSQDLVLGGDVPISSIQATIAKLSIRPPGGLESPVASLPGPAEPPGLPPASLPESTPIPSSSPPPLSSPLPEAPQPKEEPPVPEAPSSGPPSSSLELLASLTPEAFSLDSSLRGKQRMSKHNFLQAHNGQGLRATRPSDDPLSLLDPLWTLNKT
# Chain of UniProt P35236 (P35236 whole entry, looked up): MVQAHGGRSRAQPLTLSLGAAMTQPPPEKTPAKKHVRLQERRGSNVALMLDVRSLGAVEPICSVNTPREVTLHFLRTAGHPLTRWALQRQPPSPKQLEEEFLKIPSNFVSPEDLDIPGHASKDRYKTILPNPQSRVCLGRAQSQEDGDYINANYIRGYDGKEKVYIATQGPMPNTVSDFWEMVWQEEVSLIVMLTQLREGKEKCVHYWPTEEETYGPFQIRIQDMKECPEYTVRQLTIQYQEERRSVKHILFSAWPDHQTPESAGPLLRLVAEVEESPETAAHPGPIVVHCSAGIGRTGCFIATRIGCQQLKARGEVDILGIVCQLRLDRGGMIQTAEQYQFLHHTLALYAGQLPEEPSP
# Chain of UniProt Q05397 (Q05397 whole entry, looked up): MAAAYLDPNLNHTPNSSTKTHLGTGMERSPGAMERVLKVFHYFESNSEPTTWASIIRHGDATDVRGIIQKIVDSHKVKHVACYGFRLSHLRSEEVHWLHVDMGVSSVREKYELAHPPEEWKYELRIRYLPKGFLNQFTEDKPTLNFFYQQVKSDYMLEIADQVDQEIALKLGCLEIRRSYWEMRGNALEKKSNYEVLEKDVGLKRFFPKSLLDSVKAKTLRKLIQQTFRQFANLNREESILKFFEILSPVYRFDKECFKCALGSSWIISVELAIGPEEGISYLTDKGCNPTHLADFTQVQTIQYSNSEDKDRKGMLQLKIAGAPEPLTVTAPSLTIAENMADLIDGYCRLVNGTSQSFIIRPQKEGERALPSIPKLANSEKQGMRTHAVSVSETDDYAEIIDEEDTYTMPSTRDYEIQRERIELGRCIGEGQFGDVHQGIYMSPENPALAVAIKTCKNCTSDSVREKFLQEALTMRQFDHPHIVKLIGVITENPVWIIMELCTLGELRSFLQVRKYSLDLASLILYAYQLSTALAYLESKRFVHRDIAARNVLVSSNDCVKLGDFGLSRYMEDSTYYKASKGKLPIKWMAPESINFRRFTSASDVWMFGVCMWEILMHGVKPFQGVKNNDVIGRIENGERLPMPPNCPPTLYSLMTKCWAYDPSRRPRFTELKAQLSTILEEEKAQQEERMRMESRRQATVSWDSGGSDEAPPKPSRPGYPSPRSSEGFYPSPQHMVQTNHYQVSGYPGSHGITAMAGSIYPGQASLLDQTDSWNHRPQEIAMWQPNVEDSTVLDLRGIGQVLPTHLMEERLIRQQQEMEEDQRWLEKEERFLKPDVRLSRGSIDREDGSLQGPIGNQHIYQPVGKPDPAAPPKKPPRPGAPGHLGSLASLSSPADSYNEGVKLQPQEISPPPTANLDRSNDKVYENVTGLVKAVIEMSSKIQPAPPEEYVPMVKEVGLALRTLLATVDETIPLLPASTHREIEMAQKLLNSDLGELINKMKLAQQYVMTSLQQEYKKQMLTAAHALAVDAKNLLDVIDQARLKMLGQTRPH
# Chain of UniProt P49642 (P49642 whole entry, looked up): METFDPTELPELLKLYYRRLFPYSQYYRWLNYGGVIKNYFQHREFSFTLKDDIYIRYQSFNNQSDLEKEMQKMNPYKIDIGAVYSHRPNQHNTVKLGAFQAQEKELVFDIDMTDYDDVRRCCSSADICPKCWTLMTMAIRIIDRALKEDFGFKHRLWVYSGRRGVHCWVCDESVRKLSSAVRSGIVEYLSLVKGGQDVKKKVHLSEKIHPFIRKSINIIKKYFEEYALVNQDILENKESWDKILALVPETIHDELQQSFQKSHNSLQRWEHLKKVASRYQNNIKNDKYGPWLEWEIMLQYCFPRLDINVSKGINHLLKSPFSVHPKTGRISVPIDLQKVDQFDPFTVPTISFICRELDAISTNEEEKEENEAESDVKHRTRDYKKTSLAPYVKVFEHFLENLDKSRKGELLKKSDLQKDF
# Chain of UniProt P07737 (P07737 whole entry, looked up): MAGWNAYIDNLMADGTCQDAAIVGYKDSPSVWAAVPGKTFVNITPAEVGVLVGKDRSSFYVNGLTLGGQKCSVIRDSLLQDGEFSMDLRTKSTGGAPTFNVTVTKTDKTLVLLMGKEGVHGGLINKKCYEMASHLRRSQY
# Chain of UniProt P14314 (P14314 whole entry, looked up): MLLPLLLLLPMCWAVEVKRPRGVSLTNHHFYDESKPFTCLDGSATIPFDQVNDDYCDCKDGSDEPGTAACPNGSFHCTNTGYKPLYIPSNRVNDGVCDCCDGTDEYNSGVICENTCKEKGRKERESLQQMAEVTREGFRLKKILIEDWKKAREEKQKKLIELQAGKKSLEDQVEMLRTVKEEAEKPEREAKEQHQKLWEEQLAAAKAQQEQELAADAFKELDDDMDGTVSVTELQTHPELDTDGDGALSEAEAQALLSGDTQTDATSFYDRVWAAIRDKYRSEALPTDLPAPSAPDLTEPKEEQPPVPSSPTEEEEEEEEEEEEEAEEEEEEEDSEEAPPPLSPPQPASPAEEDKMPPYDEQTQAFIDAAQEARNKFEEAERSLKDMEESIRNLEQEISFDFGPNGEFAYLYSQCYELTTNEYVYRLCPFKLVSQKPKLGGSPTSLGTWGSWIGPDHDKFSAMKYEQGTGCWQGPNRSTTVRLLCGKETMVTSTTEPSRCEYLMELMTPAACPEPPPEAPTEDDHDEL
# Chain of UniProt Q8N8N7 (Q8N8N7 whole entry, looked up): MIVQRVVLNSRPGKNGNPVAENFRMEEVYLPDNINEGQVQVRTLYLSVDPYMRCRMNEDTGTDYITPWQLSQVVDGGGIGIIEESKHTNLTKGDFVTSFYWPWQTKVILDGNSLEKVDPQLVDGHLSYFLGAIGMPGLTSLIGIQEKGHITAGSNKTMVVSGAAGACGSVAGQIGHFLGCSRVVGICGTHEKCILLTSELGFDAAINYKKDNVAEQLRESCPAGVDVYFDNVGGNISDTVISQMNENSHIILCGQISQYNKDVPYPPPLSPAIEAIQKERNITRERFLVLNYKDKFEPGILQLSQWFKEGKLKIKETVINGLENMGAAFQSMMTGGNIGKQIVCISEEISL
Target,log2 fold change [1],log2 fold change [2],log2 fold change [3],log2 fold change [4],log2 fold change [5],log2 fold change [6],log2 fold change [7],log2 fold change [8],log2 fold change [9],log2 fold change [10]
PLA2G4B isoform 6 (UniProt P0C869),0.05,0.069,0.002,0.144,0.018,-0.191,0.034,-0.014,0.101,-0.168
PTPN7 isoform 3 (UniProt P35236),0.016,0.06,0.026,-0.025,-0.06,0.063,-0.076,0.124,0.005,0.015
PIP4P2 (UniProt Q8N4L2),0.038,0.031,0.311,0.039,0.01,-0.016,0.022,0.03,0.038,-0.16
PKP3 isoform 2 (UniProt Q9Y446),-0.087,0.05,-0.01,0.061,-0.005,0.05,0.027,-0.088,-0.037,0.001
PHOSPHO2 (UniProt Q8TCD6),-0.023,-0.026,0.047,0.232,0.019,0.003,-0.084,0.001,-0.023,0.039
PIKFYVE (UniProt Q9Y2I7),-0.022,0.042,0.26,-0.036,-0.047,0.04,-0.056,0.038,0.054,0.038
PRMT5 (UniProt O14744),0.006,-0.008,-0.007,0.02,-0.007,-0.009,-0.067,0.017,-0.032,0.015
PRIM2 (UniProt P49643),0.025,0.04,-0.005,-0.034,-0.048,0.019,-0.027,-0.046,-0.03,0.02
PPME1 isoform 4 (UniProt Q9Y570),0.005,0.003,-0.045,-0.006,0.016,0.028,-0.015,0.008,-0.01,-0.008
PRKCSH isoform 2 (UniProt P14314),0.007,-0.053,-0.159,0.03,-0.052,-0.101,-1.03 (active),0.326,0.022,0.199
POLB (UniProt P06746),-0.013,0.003,-0.029,-0.013,-0.025,0.032,-0.015,-0.07,0.033,0.048
PTK2 (UniProt Q05397),0.017,-0.091,-0.015,0.352,0.145,0.044,-0.001,0.056,-0.023,0.039
PIK3CB (UniProt P42338),-0.079,0.001,0.011,0.314,-0.025,-0.07,-0.02,0.427,-0.03,0.158
PHGDH (UniProt O43175),-0.005,-0.001,-0.049,0.02,-0.025,0.016,0.098,-0.051,-0.012,-0.027
PDCD4 (UniProt Q53EL6),0.014,0.02,0.024,-0.023,-0.03,0.029,-0.029,-0.013,0.009,0.001
POLR2M (UniProt P0CAP2),0.014,0.02,0.021,-0.108,-0.024,0.008,-0.055,0.067,-0.007,0.041
PDXDC1 (UniProt Q6P996),-0.005,-0.02,0.008,0.03,-0.059,-0.004,-0.031,-0.067,-0.005,0.015

Target,log2 fold change [1],log2 fold change [2],log2 fold change [3],log2 fold change [4],log2 fold change [5],log2 fold change [6],log2 fold change [7],log2 fold change [8],log2 fold change [9],log2 fold change [10]
PDAP1 (UniProt Q13442),-0.026,-0.01,-0.064,0.069,0.04,-0.043,-0.267 (active),0.159,-0.002,-0.02
PTGR2 (UniProt Q8N8N7),-0.029,0.04,-0.022,0.056,-0.039,0.069,0.012,0.092,-0.021,0.1
PHKB isoform 3 (UniProt Q93100),-0.043,-0.007,0.04,0.022,-0.034,0.009,-0.146,0.138,0.019,-0.014
PTPN23 (UniProt Q9H3S7),-0.008,0,0.003,-0.006,-0.042,0.026,-0.017,0.007,0.008,-0.001
PTK2B (UniProt Q14289),0.001,-0.03,-0.013,0.118,0.022,-0.044,0.001,0.107,0.019,0.033
PIGO (UniProt Q8TEQ8),-0.112,0.109,0.064,0.013,-0.069,-0.081,-0.029,-0.043,-0.013,-0.499 (active)
PPP2R5C isoform 5 (UniProt Q13362),-0.056,-0.013,-0.03,-0.063,0.014,0.058,0.046,-0.08,0,-0.011
PRKACB isoform 2 (UniProt P22694),-0.077,-0.016,0.013,-0.021,-0.01,-0.072,-0.021,0.125,0.012,0.175
PCBP2 isoform 3 (UniProt Q15366),-0.059,-0.004,-0.006,-0.021,-0.003,0.057,-0.022,-0.002,-0.017,-0.006
PCBP2 (UniProt H3BRU6),0.13,-0.031,-0.115,0.085,0.036,-0.082,-0.041,0.047,0.1,0.179
PPP4R2 (UniProt Q9NY27),-0.033,0.026,-0.041,0.057,-0.014,-0.042,0.21,0.028,-0.007,0.006
PRIM1 (UniProt P49642),-0.036,0.022,0.031,-0.089,-0.069,0.062,-0.008,-0.029,-0.002,0.007
PDXK (UniProt O00764),0.005,-0.001,-0.014,0.329 (active),0.025,-0.004,-0.134,0.156,-0.023,-0.016
PFN1 (UniProt P07737),-0.01,-0.01,0.012,0.02,0.015,0.02,-0.02,0.028,-0.004,-0.005
PIK3R2 (UniProt O00459),-0.032,0,-0.002,0.128,-0.003,0.071,-0.018,0.289,-0.014,0.091
PUF60 isoform 2 (UniProt Q9UHX1),-0.126,0.101,-0.057,0.047,0.021,-0.062,1.25 (active),-0.115,,-0.043
